Results as given in PubChem BioAssay (Tox21).
Records with an inconclusive call do not appear. Where a call stands in place of a potency, no number is given. The source made the active and inactive calls. The call rests on the fitted dose curve; in most records, active means well fitted curve in the direction sought with a large enough effect in the repeat runs; inconclusive means weak or mixed curves; inactive means no such curve, though single readings can be large; an effect the other way counts as inactive or inconclusive.

Assays:
[1] = target: Voltage-gated inwardly rectifying potassium channel KCNH2 (Homo sapiens) (UniProt Q12809); assay: Human Ether-a-go-go-Related Gene (hERG) channel small molecule antagonists: fluorescence cell-based qHTS assay (AID 1671200);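 on activity change, negative = inhibition: hERG-expressing U2OS cells given a thallium stimulus after FluxOR II dye loading; series mostly up to about 77 µM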
Procedure, shortened: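 Kinetic two-minute fluorescence traces, sampled at 1 s, were collected following thallium stimulus of U2OS cells (1000 per well) that had been cultured overnight at 37 C and loaded with FluxOR II.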

[2] = target: Cytochrome P450 3A4 (Homo sapiens) (UniProt P08684); assay: Cytochrome P450 Family 3 Subfamily A Member 4 (CYP3A4) small molecule antagonists: luciferase reporter qHTS assay (AID 1671201); on activity change, negative = inhibition: series mostly up to about 120 µM
Procedure, shortened: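 Proluciferin-to-luciferin conversion by CYP3A4, NADPH-regenerated, 1 h RT; luminescence read as RLU. Ketoconazole as control.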

[3] = target: Cytochrome P450 1A2 (Homo sapiens) (UniProt P05177); assay: Cytochrome P450 Family 1 Subfamily A Member 2 (CYP1A2) small molecule antagonists: luciferase reporter qHTS assay (AID 1671199); on activity change, negative = inhibition: series mostly up to about 120 µM
Procedure, shortened: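 Read-out is luminescence from luciferin detection reagent (20 min) proportional to CYP1A2 activity; compounds in DMSO preincubated 10 min with enzyme and proluciferin substrate, then NADPH regeneration solution, 1 h, room temperature.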
Further: nearly all actives have a fitted effect of over 50% in size.
Potency means the concentration at half of the fitted maximal effect.

Chain of Voltage-gated inwardly rectifying potassium channel KCNH2 (Homo sapiens) (Q12809 whole entry, looked up): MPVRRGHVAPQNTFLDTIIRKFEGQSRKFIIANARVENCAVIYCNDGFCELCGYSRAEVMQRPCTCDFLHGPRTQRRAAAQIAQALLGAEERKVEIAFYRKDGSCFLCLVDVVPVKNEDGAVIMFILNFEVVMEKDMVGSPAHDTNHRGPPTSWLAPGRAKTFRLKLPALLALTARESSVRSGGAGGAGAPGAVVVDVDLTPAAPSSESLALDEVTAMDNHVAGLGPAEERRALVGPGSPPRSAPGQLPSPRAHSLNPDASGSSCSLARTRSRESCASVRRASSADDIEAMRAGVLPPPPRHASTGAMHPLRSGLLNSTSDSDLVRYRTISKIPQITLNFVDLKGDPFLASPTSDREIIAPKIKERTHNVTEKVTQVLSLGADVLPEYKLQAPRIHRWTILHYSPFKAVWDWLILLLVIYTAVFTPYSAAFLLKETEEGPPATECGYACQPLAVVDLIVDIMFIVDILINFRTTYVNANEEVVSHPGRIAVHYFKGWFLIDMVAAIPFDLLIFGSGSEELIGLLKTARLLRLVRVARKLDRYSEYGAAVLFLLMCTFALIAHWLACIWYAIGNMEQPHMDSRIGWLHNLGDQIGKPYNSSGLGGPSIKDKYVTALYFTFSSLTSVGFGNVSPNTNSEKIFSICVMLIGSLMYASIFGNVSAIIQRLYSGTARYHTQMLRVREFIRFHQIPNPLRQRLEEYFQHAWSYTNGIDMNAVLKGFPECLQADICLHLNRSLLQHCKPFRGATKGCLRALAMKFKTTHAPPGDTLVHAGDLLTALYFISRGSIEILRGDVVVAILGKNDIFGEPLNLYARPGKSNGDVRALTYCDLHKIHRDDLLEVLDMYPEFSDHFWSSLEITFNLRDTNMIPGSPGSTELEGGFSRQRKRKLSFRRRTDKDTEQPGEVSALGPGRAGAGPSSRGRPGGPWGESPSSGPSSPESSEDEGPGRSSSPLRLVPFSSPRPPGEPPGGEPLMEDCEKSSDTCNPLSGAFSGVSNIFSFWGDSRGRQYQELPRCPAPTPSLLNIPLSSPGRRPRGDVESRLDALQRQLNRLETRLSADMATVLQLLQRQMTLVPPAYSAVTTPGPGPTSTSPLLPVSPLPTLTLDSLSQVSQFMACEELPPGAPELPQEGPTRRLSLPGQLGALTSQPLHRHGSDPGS
Chain of Cytochrome P450 3A4 (Homo sapiens) (P08684 whole entry, looked up): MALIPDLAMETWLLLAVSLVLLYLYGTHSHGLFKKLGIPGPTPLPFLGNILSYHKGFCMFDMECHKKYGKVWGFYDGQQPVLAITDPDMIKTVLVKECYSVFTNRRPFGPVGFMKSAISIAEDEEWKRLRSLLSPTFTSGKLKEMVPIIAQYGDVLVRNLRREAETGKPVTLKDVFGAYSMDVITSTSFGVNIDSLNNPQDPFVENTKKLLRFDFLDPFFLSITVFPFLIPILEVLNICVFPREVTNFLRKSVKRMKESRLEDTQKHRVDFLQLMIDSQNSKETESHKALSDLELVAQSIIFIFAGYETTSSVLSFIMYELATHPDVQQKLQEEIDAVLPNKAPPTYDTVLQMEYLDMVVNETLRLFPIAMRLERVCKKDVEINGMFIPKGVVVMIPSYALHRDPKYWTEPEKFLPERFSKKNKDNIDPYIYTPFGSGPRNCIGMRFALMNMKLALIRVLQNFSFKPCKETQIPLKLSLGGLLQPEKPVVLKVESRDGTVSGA
Chain of Cytochrome P450 1A2 (Homo sapiens) (P05177 whole entry, looked up): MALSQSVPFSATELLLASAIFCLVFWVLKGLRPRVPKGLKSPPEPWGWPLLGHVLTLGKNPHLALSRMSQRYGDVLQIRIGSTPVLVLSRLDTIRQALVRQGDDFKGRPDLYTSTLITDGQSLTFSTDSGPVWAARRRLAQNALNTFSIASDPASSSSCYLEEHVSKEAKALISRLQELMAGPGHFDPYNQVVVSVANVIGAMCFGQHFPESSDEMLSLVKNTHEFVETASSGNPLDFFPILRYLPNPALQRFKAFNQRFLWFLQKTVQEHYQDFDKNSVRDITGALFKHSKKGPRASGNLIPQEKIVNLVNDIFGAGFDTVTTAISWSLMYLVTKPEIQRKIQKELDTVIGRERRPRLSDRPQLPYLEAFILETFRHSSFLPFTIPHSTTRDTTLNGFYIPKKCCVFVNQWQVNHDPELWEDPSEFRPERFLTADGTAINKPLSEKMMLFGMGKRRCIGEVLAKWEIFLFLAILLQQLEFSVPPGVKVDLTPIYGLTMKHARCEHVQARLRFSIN

Oc1c(Br)cc(Br)c2cccnc12
Potency [1]: inactive
Potency [2]: inactive

CC(C)(C)C1=CC(=O)C=C(C(C)(C)C)C1=O
Potency [1]: inactive
Potency [2]: inactive

COc1cc(C(C)C)c2c(c1)S(=O)(=O)N(COc1cc(=O)n3cccc(OCCN4CCCCC4)c3n1)C2=O
activity change, negative = inhibition [3]: -18.4% [at 23.6 µM] (inactive)
Potency [2]: 0.301 µM (active)

CCN(CC)CCCN(c1ccccc1)C1Cc2ccccc2C1
Potency [1]: 2.13 µM (active)
Potency [2]: inactive

CC(C)N=C(N)/N=C(\N)Nc1ccc(Cl)cc1
Potency [2]: inactive

O=C(Oc1ccccc1)c1cccc(C(=O)Oc2ccccc2)c1
Potency [2]: inactive

CCN1CCN(c2cc(-c3ccc(F)cc3)c3c(n2)CCCCCC3)CC1
Potency [1]: 4.65 µM (active)

NCCCCCCNCCCCCCN
Potency [3]: inactive
Potency [1]: inactive
Potency [2]: 3.5 µM (active)

[O]=[Zr]
Potency [3]: 35.4 µM (active)
Potency [1]: inactive
Potency [2]: inactive

C/C=C/CO
Potency [1]: inactive
Potency [2]: inactive

C[C@@]12C(=O)OC(=O)[C@]1(C)C1CCC2O1
Potency [3]: inactive
Potency [1]: inactive
Potency [2]: inactive

C=CC(=C)CC/C=C(\C)CCC=C(C)C
Potency [3]: 15.1 µM (active)
activity change, negative = inhibition [1]: -2.72% [at 15.8 µM] (inactive)
Potency [2]: 16.9 µM (active)

CCOC(=O)CN
Potency [3]: inactive
Potency [1]: inactive
Potency [2]: inactive

C[C@H]1O[C@@H](O[C@H]2[C@@H](O)C[C@H](O[C@H]3[C@@H](O)C[C@H](O[C@H]4CC[C@@]5(C)[C@H](CC[C@@H]6[C@@H]5C[C@@H](O)[C@]5(C)[C@@H](C7=CC(=O)OC7)CC[C@]65O)C4)O[C@@H]3C)O[C@@H]2C)C[C@H](O)[C@@H]1O
Potency [1]: inactive

CCCCCCCCCCCCCc1ccccc1
Potency [3]: inactive
Potency [2]: inactive

C1CC(COCC2CO2)CCC1COCC1CO1 (configuration not stated)
Potency [1]: inactive
Potency [2]: inactive

C=C1C(C)(C)[C@@]2(Cl)C(Cl)[C@]1(Cl)C(Cl)(Cl)C2(Cl)Cl (some centres not stated)
Potency [3]: 39.2 µM (active)
Potency [1]: 27 µM (active)
Potency [2]: 0.985 µM (active)

CCCCCCCCCCCCCOP(=O)(O)O
Potency [1]: inactive
Potency [2]: inactive

CCCCCCC(C)Nc1ccc(Nc2ccccc2)cc1 (configuration not stated)
Potency [3]: 22.4 µM (active)
Potency [2]: 35.6 µM (active)

Cc1ccc(CCn2c3c(c4cc(Cl)ccc42)CN(C)CC3)cn1
Potency [1]: 12 µM (active)

OCCCc1cccnc1
Potency [3]: inactive
Potency [1]: inactive
Potency [2]: 15.9 µM (active)

Cc1cn[nH]c1
Potency [1]: inactive

CCc1cccc(CC)c1N(COC)C(=O)CS(=O)(=O)O
Potency [3]: inactive
Potency [1]: inactive
Potency [2]: inactive

CCCCCCCC(OC)OC
Potency [3]: inactive
Potency [1]: inactive
Potency [2]: inactive

Cc1cccc(C)c1NC(=O)CN1CCN(CCCC(c2ccc(F)cc2)c2ccc(F)cc2)CC1
Potency [3]: inactive
Potency [2]: inactive

O=C(NO)c1ccccc1
Potency [1]: inactive
Potency [2]: inactive

CCCCCCCCC(C)=O
Potency [3]: inactive
Potency [1]: inactive
Potency [2]: inactive

CCCCOC(=O)C(C)CC (configuration not stated)
Potency [1]: inactive
Potency [2]: inactive

O=S(=O)(O)c1cc(S(=O)(=O)O)c2ccc3c(S(=O)(=O)O)cc(S(=O)(=O)O)c4ccc1c2c43
activity change, negative = inhibition [3]: -17.6% [at 23.6 µM] (inactive)
activity change, negative = inhibition [1]: 2.85% [at 15.8 µM] (inactive)
activity change, negative = inhibition [2]: 10.6% [at 23.6 µM] (inactive)

CCCN(CCc1cccs1)[C@H]1CCc2c(O)cccc2C1
Potency [1]: 3.01 µM (active)
Potency [2]: inactive

Clc1ccc(C(Cn2ccnc2)OCc2c(Cl)cccc2Cl)c(Cl)c1 (configuration not stated)
Potency [1]: 7.56 µM (active)

COC(=O)C1=C(C)NC(C)=C(C(=O)OCCCN2CCC(c3ccccc3)(c3ccccc3)CC2)C1c1cccc([N+](=O)[O-])c1 (configuration not stated)
Potency [1]: 1.51 µM (active)

CCOC(=O)COc1ccc(C)cc1
Potency [3]: 39.9 µM (active)
Potency [1]: inactive
Potency [2]: inactive

CC(C)(C)c1n[nH]c(=O)n(N)c1=O
Potency [3]: inactive
Potency [1]: inactive
Potency [2]: inactive

Nc1ncnc2c1ncn2[C@@H]1O[C@H](COP(=O)(O)O)[C@@H](O)[C@H]1O
Potency [1]: inactive
Potency [2]: inactive

CC(C)=C1CC[C@@H](C)CC1=O
Potency [1]: inactive
Potency [2]: inactive
